About 2,000 (36%) of roughly 5,500 compounds were called active. Not shown: some 18% with an inconclusive outcome. Rule as the data show it: active = normalized growth mostly below about 0.91 (no sharp cut-off); inconclusive = no clear call, values can overlap the other calls; inactive = mostly above about 0.92. The list shows a part of the results.
Test: chemical genetic growth profiling, strain panel (AID 1159580);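 also: tested at 20 µM; growth read once vehicle control cultures reached saturation at 30 °C; 1 = growth at the plate median or of vehicle wells; lower values mean less growth of the strain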
Conditions: growth OD
[1] = S. cerevisiae deletion strains, locus YHR030C, strain SLT2, stronger effect = lower value
[2] = S. cerevisiae deletion strains, locus YHR079C, strain IRE1, stronger effect = lower value
[3] = S. cerevisiae deletion strains, locus YJL095W, strain BCK1, stronger effect = lower value
[4] = S. cerevisiae deletion strains, locus YJR066W, strain TOR1, stronger effect = lower value
[5] = S. cerevisiae deletion strains, locus YLR113W, strain HOG1, stronger effect = lower value
[6] = S. cerevisiae deletion strains, locus YNL183C, strain NPR1, stronger effect = lower value
[7] = S. cerevisiae deletion strains, locus YOR231W, strain MKK1, stronger effect = lower value
[8] = S. cerevisiae deletion strains, locus YPL256C, strain CLN2, stronger effect = lower value
[9] = S. cerevisiae deletion strains, locus YDL101C, strain DUN1, stronger effect = lower value

Measured: normalized growth

CC(=O)OCC(=O)[C@@]1(O)CCC2C3CCC4=CC(=O)C=C[C@]4(C)[C@@]3(Cl)[C@@H](Cl)C[C@@]21C (stereo partly specified)
inactive: [1] 0.991 | [2] 0.991 | [3] 0.968 | [4] 0.923 | [5] 1.06 | [6] 0.916 | [7] 0.952 | [8] 0.99

CN(C)/C=C1\CSc2ccc(Cl)cc2C1=O
active: S. cerevisiae deletion strains, locus YER123W, strain YCK3, stronger effect = lower value 0.565 | S. cerevisiae deletion strains, locus YFR019W, strain FAB1, stronger effect = lower value 0.771 | [1] 0.311 | [3] 0.444 | [5] 0.537 | S. cerevisiae deletion strains, locus YML070W, strain DAK1, stronger effect = lower value 0.618 | [8] 0.627
inactive: S. cerevisiae deletion strains, locus YAR019C, strain CDC15, stronger effect = lower value 0.927 | S. cerevisiae deletion strains, locus YBL105C, strain PKC1, stronger effect = lower value 0.957 | S. cerevisiae deletion strains, locus YBR135W, strain CKS1, stronger effect = lower value 0.965 | S. cerevisiae deletion strains, locus YBR136W, strain MEC1, stronger effect = lower value 0.949 | S. cerevisiae deletion strains, locus YBR160W, strain CDC28, stronger effect = lower value 0.95 | S. cerevisiae deletion strains, locus YDL017W, strain CDC7, stronger effect = lower value 0.953 | S. cerevisiae deletion strains, locus YDL028C, strain MPS1, stronger effect = lower value 0.953 | [9] 0.975 | S. cerevisiae deletion strains, locus YDL108W, strain KIN28, stronger effect = lower value 0.947 | S. cerevisiae deletion strains, locus YDL132W, strain cdc53, stronger effect = lower value 0.956 | S. cerevisiae deletion strains, locus YDL214C, strain PRR2, stronger effect = lower value 0.763 | S. cerevisiae deletion strains, locus YDR052C, strain DBF4, stronger effect = lower value 0.967 | S. cerevisiae deletion strains, locus YDR054C, strain cdc34, stronger effect = lower value 0.94 | S. cerevisiae deletion strains, locus YDR226W, strain ADK1, stronger effect = lower value 0.947 | S. cerevisiae deletion strains, locus YDR477W, strain SNF1, stronger effect = lower value 0.832 | S. cerevisiae deletion strains, locus YER133W, strain GLC7, stronger effect = lower value 0.811 | S. cerevisiae deletion strains, locus YFL009W, strain cdc4, stronger effect = lower value 0.944 | S. cerevisiae deletion strains, locus YFL029C, strain CAK1, stronger effect = lower value 0.932 | S. cerevisiae deletion strains, locus YFR003C, strain YPI1, stronger effect = lower value 0.952 | S. cerevisiae deletion strains, locus YFR028C, strain CDC14, stronger effect = lower value 0.942 | S. cerevisiae deletion strains, locus YGR040W, strain KSS1, stronger effect = lower value 0.832 | S. cerevisiae deletion strains, locus YGR052W, strain FMP48, stronger effect = lower value 0.799 | S. cerevisiae deletion strains, locus YGR092W, strain DBF2, stronger effect = lower value 0.824 | [2] 0.555 | S. cerevisiae deletion strains, locus YHR082C, strain KSP1, stronger effect = lower value 0.758 | S. cerevisiae deletion strains, locus YHR205W, strain SCH9, stronger effect = lower value 0.75 | S. cerevisiae deletion strains, locus YIL147C, strain SLN1, stronger effect = lower value 0.928 | S. cerevisiae deletion strains, locus YJL128C, strain PBS2, stronger effect = lower value 1.01 | S. cerevisiae deletion strains, locus YJL157C, strain FAR1, stronger effect = lower value 0.775 | S. cerevisiae deletion strains, locus YJR016C, strain ILV3, stronger effect = lower value 0.965 | S. cerevisiae deletion strains, locus YJR066W, strain TOR1 (second series), stronger effect = lower value 0.728 | [4] 0.633 | S. cerevisiae deletion strains, locus YKL048C, strain ELM1, stronger effect = lower value 0.937 | S. cerevisiae deletion strains, locus YKL067W, strain YNK1, stronger effect = lower value 0.771 | S. cerevisiae deletion strains, locus YKL101W, strain HSL1, stronger effect = lower value 0.861 | S. cerevisiae deletion strains, locus YKL193C, strain SDS22, stronger effect = lower value 0.938 | S. cerevisiae deletion strains, locus YKL203C, strain TOR2, stronger effect = lower value 0.886 | S. cerevisiae deletion strains, locus YLR133W, strain CKI1, stronger effect = lower value 0.799 | S. cerevisiae deletion strains, locus YLR403W, strain SFP1, stronger effect = lower value 0.792 | S. cerevisiae deletion strains, locus YMR001C, strain CDC5, stronger effect = lower value 0.941 | S. cerevisiae deletion strains, locus YMR205C, strain PFK2 (second series), stronger effect = lower value 0.872 | S. cerevisiae deletion strains, locus YMR277W, strain FCP1, stronger effect = lower value 0.943 | S. cerevisiae deletion strains, locus YNL006W, strain LST8, stronger effect = lower value 0.952 | S. cerevisiae deletion strains, locus YNL020C, strain ARK1, stronger effect = lower value 0.817 | S. cerevisiae deletion strains, locus YNL161W, strain CBK1, stronger effect = lower value 0.955 | [6] 0.559 | S. cerevisiae deletion strains, locus YNL207W, strain RIO2, stronger effect = lower value 0.922 | S. cerevisiae deletion strains, locus YNL222W, strain SSU72, stronger effect = lower value 0.955 | S. cerevisiae deletion strains, locus YNL307C, strain MCK1 (second series), stronger effect = lower value 0.822 | S. cerevisiae deletion strains, locus YOL078W, strain AVO1, stronger effect = lower value 0.95 | S. cerevisiae deletion strains, locus YOL136C, strain PFK27, stronger effect = lower value 0.691 | S. cerevisiae deletion strains, locus YOR061W, strain CKA2, stronger effect = lower value 0.831 | S. cerevisiae deletion strains, locus YOR119C, strain RIO1, stronger effect = lower value 0.862 | [7] 0.595 | S. cerevisiae deletion strains, locus YOR329C, strain SCD5, stronger effect = lower value 0.953 | S. cerevisiae deletion strains, locus YPL031C, strain PHO85, stronger effect = lower value 0.825 | S. cerevisiae deletion strains, locus YPL153C, strain RAD53, stronger effect = lower value 0.752 | S. cerevisiae deletion strains, locus YPL204W, strain HRR25, stronger effect = lower value 0.802 | S. cerevisiae deletion strains, locus YPL209C, strain IPL1, stronger effect = lower value 0.954 | S. cerevisiae deletion strains, locus YPR025C, strain CCL1, stronger effect = lower value 0.962 | S. cerevisiae deletion strains, locus YPR106W, strain ISR1, stronger effect = lower value 0.95 | S. cerevisiae deletion strains, locus YPR111W, strain DBF20, stronger effect = lower value 0.947 | S. cerevisiae deletion strains, strain NNK1, stronger effect = lower value 0.941 | S. cerevisiae deletion strains, strain TSCII, stronger effect = lower value 0.942

Cc1nnsc1C(=O)O/N=C1/CCSc2ccc(F)cc21
inactive: S. cerevisiae deletion strains, locus YAL013W, strain DEP1, stronger effect = lower value 0.975 | S. cerevisiae deletion strains, locus YBR229C, strain ROT2, stronger effect = lower value 0.969 | S. cerevisiae deletion strains, locus YCL061C, strain MRC1, stronger effect = lower value 0.994 | [9] 0.967 | S. cerevisiae deletion strains, locus YDL134C, strain PPH21, stronger effect = lower value 0.982 | S. cerevisiae deletion strains, locus YDR150W, strain NUM1, stronger effect = lower value 0.973 | S. cerevisiae deletion strains, locus YEL061C, strain CIN8, stronger effect = lower value 0.943 | S. cerevisiae deletion strains, locus YGR078C, strain PAC10, stronger effect = lower value 0.973 | S. cerevisiae deletion strains, locus YGR229C, strain SMI1, stronger effect = lower value 0.983 | [1] 0.775 | S. cerevisiae deletion strains, locus YHR087W, strain rtc3, stronger effect = lower value 0.966 | S. cerevisiae deletion strains, locus YJL187C, strain SWE1, stronger effect = lower value 0.996 | S. cerevisiae deletion strains, locus YJR043C, strain POL32, stronger effect = lower value 0.984 | S. cerevisiae deletion strains, locus YJR075W, strain HOC1, stronger effect = lower value 0.994 | S. cerevisiae deletion strains, locus YKL190W, strain CNB1, stronger effect = lower value 0.98 | S. cerevisiae deletion strains, locus YLR039C, strain RIC1, stronger effect = lower value 0.848 | S. cerevisiae deletion strains, locus YLR058C, strain SHM2 (second series), stronger effect = lower value 0.985 | S. cerevisiae deletion strains, locus YLR085C, strain ARP6, stronger effect = lower value 0.856 | S. cerevisiae deletion strains, locus YLR262C, strain YPT6, stronger effect = lower value 0.878 | S. cerevisiae deletion strains, locus YML094W, strain GIM5, stronger effect = lower value 0.932 | S. cerevisiae deletion strains, locus YMR219W, strain ESC1, stronger effect = lower value 0.988 | S. cerevisiae deletion strains, locus YMR263W, strain SAP30, stronger effect = lower value 0.989 | S. cerevisiae deletion strains, locus YNL128W, strain TEP1, stronger effect = lower value 1 | S. cerevisiae deletion strains, locus YNL153C, strain GIM3, stronger effect = lower value 0.971 | S. cerevisiae deletion strains, locus YNL298W, strain CLA4 (second series), stronger effect = lower value 0.973 | S. cerevisiae deletion strains, locus YNL322C, strain KRE1, stronger effect = lower value 0.979 | S. cerevisiae deletion strains, locus YNR030W, strain Alg12, stronger effect = lower value 0.945 | S. cerevisiae deletion strains, locus YOL006C, strain TOP1, stronger effect = lower value 0.981 | S. cerevisiae deletion strains, locus YPL055C, strain LGE1, stronger effect = lower value 0.956 | S. cerevisiae deletion strains, locus YPL241C, strain CIN2, stronger effect = lower value 0.997 | S. cerevisiae deletion strains, locus YPR135W, strain CTF4, stronger effect = lower value 0.874 | S. cerevisiae strains, strain wild type, stronger effect = lower value 0.978

Reference: PubChem BioAssay AID1159580 (chemical genetic matrix, 2015)
